From PubChem
HCV inhibitor: HCV inhibition | Huh7.5.1 HCVcc-Cre infection, luciferase reporter, 44 h | Potency, µM (titrated, usually from 41.8 µM), for inactives: at the highest dose activity change, negative = inhibition, usual class: inhibitors | hit rate 3.4% among 340,000 | AID 651820; note: % is set by controls: 0 for no effect and ±100 for the full control effect
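Antiviral activity was scored by luciferase reporter output from cells infected with HCVcc-Cre (~0.5 moi) in presence of compound, 44 h infection period, cells seeded 1,000/well 4 h prior.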
SARS PLP yeast: inhibitors of SARS-CoV papain-like protease in yeast | Potency, µM (doses to about 32.9 µM), for the others: at the top dose activity, positive = growth rescue, most hits filed as activators | S. cerevisiae expressing SARS-CoV PLpro, growth rescue | hit rate 0.19% among 330,000; calls by dose curve; note: 0% is about no effect; nearly all actives have a fitted effect of over 55% in size
Pf growth 48h: P. falciparum growth inhibition at 48 hours (one generation). Potency, µM (highest dose often 28.7 µM), without a hit: at the highest dose activity change, negative = inhibition, actives largely listed as inhibitors. P. falciparum luciferase growth in erythrocytes, 48 h. hit rate 5.9% among 310,000; note: % is set by controls: 0 for no effect and ±100 for the full control effect
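In quantitative HTS format, infected erythrocytes bearing luciferase-reporter parasites were treated for a single generation at 37 C. Luminescence after adding detection reagent served as the growth measure.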
NS1 function inh: blocks influenza NS1 protein function; Potency, µM (top dose mostly 46.1 µM), for the others: at the highest dose activity, positive = more growth; hit rate 0.4% among 270,000; AID 2326; calls by dose curve; note: actives are rising curves; nearly all actives have a fitted effect of over 50% in size
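Recovery from NS1-induced slow growth read by OD600 in budding yeast switched to galactose assay medium (pH 6.0, -URA) at 1:100 dilution. Compound 23 nl per well; the matching strain lacking NS1 serves as control.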
Pf growth 96h: P. falciparum growth inhibition at 96 hours; P. falciparum luciferase reporter growth, 96 h; hit rate 6.9% among 320,000; AID 504834; Potency, µM (series often up to 28.7 µM), without a hit: at the top dose activity change, negative = inhibition, most hits filed as inhibitors; note: % is set by controls: 0 for no effect and ±100 for the full control effect
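Readout is luminescence from an integrated firefly luciferase in P. falciparum. Red cells, 2% hematocrit and 0.05% parasitemia final, were cultured with compound through two parasite generations (96 hours) at 37 C, 5% CO2.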
AMA1 RON2 block: inhibitors of Plasmodium falciparum AMA1-RON2 interaction. AID 720542. AlphaScreen AMA1-biotinylated RON2 peptide binding. Potency, µM (highest dose often 58.2 µM), without a hit: at the highest dose activity change, negative = inhibition, most hits filed as inhibitors. hit rate 0.2% among 360,000;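 note: 0% = vehicle wells and -100% = peptide control; nearly all actives have a fitted effect of over 45% in size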
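AMA1 (3D7) with his tag at 25 nM final met compounds first, then biotinylated RON2 peptide at 25 nM; detection used donor plus acceptor beads, 10 µg/mL apiece, read by AlphaScreen after 30 min at room temperature.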
Active calls of the source: *; i = inactive; ? = inconclusive; nt = not tested or not shown. Sampled rows, rich in hits. Any-hit rate of the full collection: about 12%. Unless noted, calls come from the whole dose curve; as a rule, active = well fitted curve in the direction sought with a large enough effect; inconclusive = small, poorly fitted or top-dose-only effect, or another doubt; inactive = no such curve, though single readings can be large; an effect the other way counts as inactive or inconclusive. Potency is the fitted concentration of half-maximal effect.

SMILES	HCV inhibitor	SARS PLP yeast	Pf growth 48h	NS1 function inh	Pf growth 96h	AMA1 RON2 block
CC(=O)Nc1ccc(-c2ccnc3c2CC(C(=O)Nc2cccnc2)O3)cc1 (stereo unspecified)	nt	nt	nt	nt	nt	-8.7%
N#Cc1c(-c2ccco2)cc(C2CC2)nc1N	25.1µM*	-4.1%	15.6%	-31.3%	43.1%	-5.4%
CC(C)(C)C(=O)/C=c1\[nH]c(=O)/c(=C\c2ccccc2F)s1	?	-1.7%	0.0%	nt	-28.0%	12.3%
CC(=O)N1CCN(Cc2nc3cc(NC(=O)c4ccccc4Cl)ccc3n2C)CC1	-19.8%	1.1%	?	-2.2%	i	17.9%
COc1ccc(C(=O)N/N=C/c2cc3ccccc3[nH]c2=S)cc1	-7.9%	10.3%	nt	19.7%	13.1µM*	35.1%
CCO[C@H]1OC(C(=O)N2CCN(Cc3ccc4c(c3)OCO4)CC2)=C[C@@H](c2csc3ccccc23)[C@@H]1CCCO	?	0.5%	11.7µM*	-11.3%	?	-14.3%
Cc1ccc(NC(=O)CNC2CCCCC2)cc1Cl	-20.8%	2.3%	?	-2.6%	0.738µM*	13.7%
CC1=C(C(=O)N2CCOCC2)CC(CC(=O)NCc2cccc3ccccc23)C(=O)N1Cc1ccccc1 (stereo unspecified)	nt	nt	nt	nt	nt	-11.5%
O=C(CCC1CCCC1)Nc1cc(Cl)ccc1N1CCOCC1	-6.0%	1.0%	?	nt	8.28µM*	13.5%
Cc1cc(C)c(S(=O)(=O)N2CCOC2CNC(=O)C(=O)NCCCN2CCOCC2)c(C)c1 (stereo unspecified)	8.1%	-1.0%	20.1%	-3.7%	?	8.0%
Cc1ccc2nc(-c3cccc(SC4CCCCC4)c3)c(NCc3ccccc3)n2c1	?	1.2%	nt	nt	nt	-3.0%
Cc1cc(NC(=O)Nc2cc(F)ccc2F)no1	-9.0%	-2.8%	38.8%	-41.4%	152.2%	-8.9%
COc1ccc(N2C3=C(CC4=C2CCCC4=O)C(=O)CCC3)cc1	?	3.9%	?	25.3%	11.7µM*	-11.5%
C[C@@H]1CCC[C@H](C)N1Cc1nc(Cc2ccccc2Cl)no1	-2.9%	0.1%	8.5%	1.8%	21.2%	-15.0%
Cc1ccccc1NCC(=O)N/N=C/c1c(C)c(C(=O)c2ccc(Cl)cc2)n2ccccc12	?	?	13.1µM*	25.1%	4.65µM*	6.8%
COc1cnc(-c2ccccn2)nc1Oc1c(C)cccc1C	?	28.7%	11.7µM*	nt	0.208µM*	-10.1%
CCCCOc1ccc(CN2CCN(CCO)CC2)cc1	-15.2%	0.3%	30.9%	-5.6%	nt	-1.4%
Cc1cc(C)c2cc(C(c3nnnn3C3CCCC3)N3CCOCC3)c(=O)[nH]c2c1 (stereo unspecified)	-9.3%	2.7%	?	?	0.4%	3.3%
O=C1[C@H]2[C@@H](c3ccc(Cl)cc3)N3C(=O)N(c4cccc(Br)c4)C(=O)[C@@]3(Cc3ccc(Cl)cc3)[C@H]2C(=O)N1C1CCCCC1	-8.4%	3.8%	?	?	11.7µM*	-9.3%
COc1cccc(OCCCN2CCCCC2)c1	-12.4%	-7.9%	24.0%	2.5%	-15.7%	3.5%
Cc1ccc(S(=O)(=O)N2[C@@H](c3cccc(Cl)c3)C(C(=O)O)=CC[C@H]2c2cccc(Cl)c2)cc1	?	-26.4%	?	nt	36.3%	13.7%
CCN(CC)C(=O)COc1coc(CN2CCN(c3ccccc3F)CC2)cc1=O	10.0%	-7.3%	-7.0%	8.7%	9.28µM*	37.8%
CSc1ccc(C2Nc3ccccc3-c3cc(C)nn32)cc1 (stereo unspecified)	10µM*	9.5%	29.4%	-53.3%	43.2%	9.7%
O=C(CCCCCNC(=O)N1CCn2c1nc1ccccc12)NCCc1ccccc1	-20.3%	-1.6%	?	-19.5%	7.38µM*	15.7%
